Measurements from ChEMBL document CHEMBL1961873, “Compounds: GSK PKIS; Assays: Nanosyn kinase panel” (2012).

biological target: Casein kinase I isoform gamma-3 (Homo sapiens) (UniProt Q9Y6M4); conditions: at 1 µM;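 also: mean inhibition of CK1-g3, GSK PKIS screen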
Sequence (Q9Y6M4 whole entry, looked up, canonical isoform): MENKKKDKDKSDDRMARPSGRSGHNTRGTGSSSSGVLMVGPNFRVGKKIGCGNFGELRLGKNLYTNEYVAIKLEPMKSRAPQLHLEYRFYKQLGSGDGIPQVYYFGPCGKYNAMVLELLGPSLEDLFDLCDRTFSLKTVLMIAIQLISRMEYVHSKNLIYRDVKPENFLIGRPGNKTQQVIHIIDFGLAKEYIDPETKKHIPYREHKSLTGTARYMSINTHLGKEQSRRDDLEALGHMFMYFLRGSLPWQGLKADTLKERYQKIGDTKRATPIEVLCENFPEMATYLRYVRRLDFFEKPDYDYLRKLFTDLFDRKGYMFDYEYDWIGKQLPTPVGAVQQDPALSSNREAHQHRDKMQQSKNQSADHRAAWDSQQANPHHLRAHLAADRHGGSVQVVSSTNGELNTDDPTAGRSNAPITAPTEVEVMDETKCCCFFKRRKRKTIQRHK

Row | SMILES | inhibition [%]
1 | COc1ccc(-c2cc(-c3c[nH]nc3-c3ccccn3)ccn2)cc1 | 6.59
2 | Nc1nc(-c2cccc(Cl)c2)c(-c2ccc3ncccc3n2)s1 | 24.7
3 | Clc1ccc(-c2nn3ncccc3c2-c2ccnc(Nc3ccccc3)n2)cc1 | 4.02
4 | CCN1CCC(CC(=O)Nc2n[nH]c3nnc(-c4cccc(F)c4F)cc23)CC1 | 1.47
5 | CN1CCC(n2cnc(-c3ccc(F)cc3)c2-c2ccnc(N)n2)CC1 | 10.3
6 | CNC(=O)c1cncc(/C=C/c2ccccc2Cl)c1 | -0.89
7 | CC(C)COC(=O)c1ccc2c(c1)/C(=C/Nc1ccc(S(N)(=O)=O)cc1)C(=O)N2 | 20.6
8 | CCN(CC)S(=O)(=O)c1ccc(OC)c(Nc2ncc(-c3ccccc3)o2)c1 | 1.34
9 | COc1ccc(-c2oc3ncnc(N)c3c2-c2ccc(NC(=O)Nc3cc(C(F)(F)F)ccc3F)cc2)cc1 | 3.84
10 | COc1ccc(CNC(=O)c2ccc(-c3cc(-c4nnc(C)o4)ccc3C)cc2)cc1 | 0.83
11 | CC(C)(CO)CNC(=O)c1ccc2c(c1)/C(=N/Nc1ccc(S(N)(=O)=O)cc1)C(=O)N2 | 8.37
12 | Cc1cccc2c1NC(=O)/C2=N\Nc1ccc(S(N)(=O)=O)cc1 | 1.98
13 | Cc1ccc2c(-c3ccnc(Nc4ccccc4)n3)c(-c3ccc(F)cc3)nn2n1 | 51.5
14 | CNC(=O)c1cccc(C#Cc2cncnc2Nc2ccc(OCc3cccc(F)c3)c(Cl)c2)c1 | 0.88
15 | c1cc(-c2cnn3nc(N4CCOCC4)ccc23)nc(NC2CC2)n1 | 8.91
16 | FC(F)(F)c1cccc(-c2nn3ncccc3c2-c2ccnc(Nc3ccc4c(c3)OCCO4)n2)c1 | 4.56
17 | CC1=C(C(=O)Nc2cc(Cl)c3[nH]ncc3c2)C(c2ccc(C(F)(F)F)cc2)CC(=O)N1 (stereo not drawn) | 2.92
18 | COc1cc(N2CCN(C(C)C)CC2)ccc1Nc1nc(Nc2ccc(F)cc2C(N)=O)c2cc[nH]c2n1 | 59
19 | O=C(Nc1n[nH]c2cc(-c3ccc(F)cc3)ccc12)C1CC1 | 3.02

biological target: Cyclin-dependent kinase 1 (Homo sapiens) (UniProt P06493); conditions: at 0.1 µM;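 also: enzyme assay on the CDK1/cyclin B complex, reported as mean percent inhibition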
Sequence (P06493 whole entry, looked up): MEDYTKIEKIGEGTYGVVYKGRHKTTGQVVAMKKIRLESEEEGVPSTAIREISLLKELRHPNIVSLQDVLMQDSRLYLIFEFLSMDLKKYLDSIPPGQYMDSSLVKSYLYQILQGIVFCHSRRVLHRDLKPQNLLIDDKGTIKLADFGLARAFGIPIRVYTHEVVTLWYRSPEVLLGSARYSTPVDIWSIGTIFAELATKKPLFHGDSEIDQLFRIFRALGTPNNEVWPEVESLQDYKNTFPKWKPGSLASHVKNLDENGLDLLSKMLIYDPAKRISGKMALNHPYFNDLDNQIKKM

Row | SMILES | inhibition [%]
20 | COc1cc(/C=N/Nc2ncnc3[nH]ncc23)ccc1O | 2.77
21 | COc1cc(Nc2nccc(Nc3ccc4c(C)n[nH]c4c3)n2)cc(OC)c1OC | 0.71
22 | COc1cc2c(cc1Nc1nc(Nc3ccsc3C(N)=O)c3cc[nH]c3n1)N(C(=O)CN(C)C)CCC2(C)C | 2.56
23 | CCn1c(-c2nonc2N)nc2c(C#CC(C)(C)O)nc(OC[C@H](N)c3ccccc3)cc21 | 2.55
24 | COC(=O)Nc1nc2ccc(S(=O)(=O)c3ccc(NC(=O)Nc4cc(C(F)(F)F)ccc4F)cc3)cc2[nH]1 | 0.69
25 | N#Cc1c(NC(=O)c2ccc(F)cc2)sc2c1CCCC2 | -0.03
26 | CCn1c(-c2nonc2N)nc2c(C#CC(C)(C)O)ncc(OC3CCNCC3)c21 | 2.33
27 | CCn1c(-c2nonc2N)nc2cnc(Oc3cccc(NC(=O)c4ccc(N(C)C)cc4)c3)cc21 | 0.43
28 | Fc1cccc(COc2ccc(Nc3ncnc4sc(-c5ccco5)cc34)cc2Cl)c1 | -1.09
29 | O=S(=O)(CCNCc1ccc(-c2ccc3ncnc(Nc4ccc(OCc5cccc(F)c5)c(Cl)c4)c3c2)o1)c1ccccc1 | 0.29
30 | COc1cccc(-n2ncc3c(N/N=C/c4ccc(F)cc4)ncnc32)c1 | 9.55
31 | NC(=O)c1sc(-n2cnc3ccc(C(F)(F)F)cc32)cc1OCc1ccccc1Br | -0.53
32 | NS(=O)(=O)c1ccc(N/N=C2\C(=O)Nc3ccc4ncccc4c32)cc1 | 61.3
33 | c1ccc(-c2nc3n(c2-c2ccc4c(c2)OCO4)CCC3)nc1 | 0.17
34 | CCNC(=O)O[C@H]1CN[C@H](C#Cc2cc3ncnc(Nc4ccc(OCc5cccc(F)c5)c(Cl)c4)c3s2)C1 | 0.57
35 | COc1ccc(-c2cc(-c3c[nH]nc3-c3ccccn3)ccn2)cc1 | 0.11
36 | Nc1nc(-c2cccc(Cl)c2)c(-c2ccc3ncccc3n2)s1 | 0.61

Row | SMILES | inhibition [%]
37 | Clc1ccc(-c2nn3ncccc3c2-c2ccnc(Nc3ccccc3)n2)cc1 | 0.56
38 | CCN1CCC(CC(=O)Nc2n[nH]c3nnc(-c4cccc(F)c4F)cc23)CC1 | 1.67
39 | CN1CCC(n2cnc(-c3ccc(F)cc3)c2-c2ccnc(N)n2)CC1 | 0.23
40 | CNC(=O)c1cncc(/C=C/c2ccccc2Cl)c1 | 0.47
41 | CC(C)COC(=O)c1ccc2c(c1)/C(=C/Nc1ccc(S(N)(=O)=O)cc1)C(=O)N2 | 36.9
42 | CCN(CC)S(=O)(=O)c1ccc(OC)c(Nc2ncc(-c3ccccc3)o2)c1 | 0.99
43 | COc1ccc(-c2oc3ncnc(N)c3c2-c2ccc(NC(=O)Nc3cc(C(F)(F)F)ccc3F)cc2)cc1 | 0.92
44 | COc1ccc(CNC(=O)c2ccc(-c3cc(-c4nnc(C)o4)ccc3C)cc2)cc1 | 1.08
45 | CC(C)(CO)CNC(=O)c1ccc2c(c1)/C(=N/Nc1ccc(S(N)(=O)=O)cc1)C(=O)N2 | 37.2
46 | Cc1cccc2c1NC(=O)/C2=N\Nc1ccc(S(N)(=O)=O)cc1 | 0.2
47 | Cc1ccc2c(-c3ccnc(Nc4ccccc4)n3)c(-c3ccc(F)cc3)nn2n1 | -0.23
48 | CNC(=O)c1cccc(C#Cc2cncnc2Nc2ccc(OCc3cccc(F)c3)c(Cl)c2)c1 | 0.46
49 | c1cc(-c2cnn3nc(N4CCOCC4)ccc23)nc(NC2CC2)n1 | 2.3
50 | FC(F)(F)c1cccc(-c2nn3ncccc3c2-c2ccnc(Nc3ccc4c(c3)OCCO4)n2)c1 | 1.58
51 | CC1=C(C(=O)Nc2cc(Cl)c3[nH]ncc3c2)C(c2ccc(C(F)(F)F)cc2)CC(=O)N1 (stereo not drawn) | -0.73
52 | COc1cc(N2CCN(C(C)C)CC2)ccc1Nc1nc(Nc2ccc(F)cc2C(N)=O)c2cc[nH]c2n1 | 1.39
53 | O=C(Nc1n[nH]c2cc(-c3ccc(F)cc3)ccc12)C1CC1 | 0.08
